The values below come from PubChem BioAssay AID449762 (Southern Research Specialized Biocontainment Screening …, 2010).

The whole screen tested about 330,000 compounds, of which about 1,900 (0.58%) were called active. Roughly 4% stayed inconclusive and do not appear here. Only a sample is shown. Results with a measured potency or affinity are listed apart. A number with no mark means an inactive call. No stated cut-off is given here; in the data, inconclusive means inhibition above about 70% without an active follow-up result; inactive means below that.

The assay is described as follows: M. tuberculosis growth inhibition, HTS (AID 449762).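 Further: bacterial growth assessed after seven days of incubation.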 The conditions noted are these: M. tuberculosis H37Rv growth inhibition, 7H9 media; at 25 µM; active compounds read high.
For the compound `C/C(N)=C(/C#N)C(=O)COC(=O)CCSc1ccccc1Cl`, the inhibition is -0.73%. Turning to `O=C(Nc1ccc(Br)cc1Br)c1cccc2c1C(=O)N(C1CCCCC1)C2`, the inhibition was 10.8%. Take `CC(C)C[C@H](NC(=O)CCCn1nnc2ccccc2c1=O)C(=O)O`: the inhibition is 7.06%. Next, `Cc1cc(C)c2c(CC(=O)NNC(=O)c3ccccc3)coc2c1`: -11.5%.

Turning to `COc1ccc(N=Nc2ccc3ccccc3c2)c(O)c1`, the inhibition is 53.5%. Consider `COc1cc(N=Nc2ccccc2C(=O)O)ccc1O`, for which the inhibition was 5.29%.

For the compound `O=C(Nc1ccccn1)c1cc2ccccc2o1`, the inhibition is 3.67%. Consider `Cc1ccnc(NC(=O)c2cc3ccccc3oc2=O)c1`, for which the inhibition is 45.2%.

Turning to `O=C(CN1C(=O)NC2(CCCc3ccccc32)C1=O)NCCc1ccc(F)cc1` (stereo not drawn), the inhibition was 1.6%.

For `O=C(CSc1ccccc1)N1CCN(c2ccc(F)cc2)CC1`, the inhibition is -5.77%. Turning to `COc1cccc(/C=C/C(=O)OCC(=O)Nc2ccc(N3CCOCC3)cc2)c1OC`, the inhibition is -2.5%. With `COC(=O)CSc1nnc(CNc2nc(-c3ccccc3)cs2)n1C`, the inhibition was -7.67%.

In the case of `CC(C)OC(=O)CSc1nnc(CNc2nc(-c3ccccc3)cs2)n1C`, the inhibition was 0.34%.

For the compound `COC(=O)[C@H](CC(C)C)NS(=O)(=O)N[C@@H](CC(C)C)C(=O)OC`, the inhibition is -8.61%.

For the compound `CC1(C)Cc2c(sc(NC(=O)C(=O)N3CCCC3)c2C(=O)O)CO1`, the inhibition was 1.82%. In the case of `COC(=O)c1c(NC(=O)C(=O)N2CCCCC2)sc2c1CC(C)(C)OC2`, the inhibition is 5.56%. Regarding `COc1ccc2ccc3c(c2c1)N=CC1(O3)N(C)c2ccccc2C1(C)C` (stereo not drawn), the inhibition is -4.4%. Turning to `COc1ccc(N2CCN(C(=O)COCC(=O)O)CC2)cc1`, the inhibition was -6.23%. On to `COc1ccc(C(=O)NCCS(=O)(=O)N2CCN(C(=O)c3ccco3)CC2)cc1`, for which the inhibition is -5.88%.

Consider `COc1ccc(C(=O)CSc2n[nH]c(=O)[nH]c2=O)cc1`, for which the inhibition was -1.42%. Regarding `O=C(CSc1n[nH]c(=O)[nH]c1=O)c1ccccc1`, the inhibition was 51.6%. For `COc1ccc(NC(=S)NC2CCCCC2)c(OC)c1`, the inhibition was 4.99%. Next, `CCOc1ccccc1C(=O)N1CCN=C1SCc1cccnc1`: 10.2%. The value for `O=C(c1ccco1)N1CCN(S(=O)(=O)c2ccc(Cl)s2)CC1` was -11.2%. Turning to `O=C(c1cc2ccccc2o1)N1CCN(S(=O)(=O)c2cccs2)CC1`, the inhibition was 0.69%. On to `CCOC(=O)Cc1nnc(NC(=O)c2ccccc2OC)s1`, for which the inhibition is -7.9%.

With `N#Cc1ccc(S(=O)(=O)N2CCCN(c3nc4ccc(Cl)cc4s3)CC2)cc1`, the inhibition was -8.22%. On to `Clc1ccc(N2CCN(Cc3ccc(Br)o3)CC2)cc1`, for which the inhibition was 0.17%. For the compound `O=[N+]([O-])c1ccc(N2CCN(Cc3ccc(Br)o3)CC2)cc1`, the inhibition is 2.93%.

With `COc1ccc(N(CC(=O)N/N=C/c2ccco2)S(=O)(=O)c2ccccc2)cc1`, the inhibition is -4.51%.

Consider `O=C(c1ccoc1)N1CCC(CO)(CCc2ccccc2)CC1`, for which the inhibition is -5.69%. The value for `O=C(COc1ccccc1[N+](=O)[O-])Nc1ccccc1N1CCCCC1` was -4.5%; that for `COC(=O)c1c(C)[nH]c(C(=O)/C=C/c2ccccc2Cl)c1C` was 3.39%; that for `O=C(COc1ccccc1)Nc1sc2c(c1C(=O)NCc1cccnc1)CCCC2` was -7.35%. Next, `O=C(Nc1sc2c(c1C(=O)NCc1cccnc1)CCCC2)c1ccco1`: -2.45%; `O=C(Nc1c2c(nn1-c1ccc(F)cc1)CS(=O)(=O)C2)c1ccc2c(c1)OCO2`: -6.48%; `Cn1cc(/C=C/C(=O)c2ccccc2)c2ccccc21`: 58.1%. As to `COc1ccc(C(=O)/C=C/c2cn(CC(O)CN3CCN(C)CC3)c3ccccc23)cc1OC` (stereo not drawn), the inhibition is 8.14%. On to `Cc1cc(C)c(CN2CCC(n3nccc3NC(=O)CCOc3ccccc3)CC2)cc1C`, for which the inhibition is 67.4%. Next, `O=C(Nc1ccc(-c2ccccc2)cc1)c1ccccc1`: 9.06%; `COc1ccc(OCCN(C)CC(=O)Nc2c(C)cccc2C)cc1`: -3.93%. For the compound `Cc1c(C(=O)Nc2ccc(F)c(F)c2)oc2ccc(S(=O)(=O)N3CCCCC3)cc12`, the inhibition was 4.31%. On to `N=c1c2ccccc2nnn1-c1ccc(C(F)(F)F)cc1`, for which the inhibition was -1.84%. For the compound `Fc1ccc(Nc2ncnc3ccccc23)cc1`, the inhibition was 4.5%. Turning to `O=C(Nc1ncc2c(n1)-c1ccccc1OC2)c1ccc(Cl)cc1Cl`, the inhibition was -7.91%. The value for `CCCCc1ncc(CN2CCN(Cc3ccc(C)cc3)C(CCO)C2)[nH]1` (stereo not drawn) was 0.18%. Turning to `COc1ccc(NC(=O)C(=S)NC2CCCCC2)cc1`, the inhibition is 8.92%. For `C=CCc1c(C)nc(C)nc1N/N=C/c1ccc(F)cc1`, the inhibition is 6.56%. Next, `C=CCc1c(C)nc(C)nc1N/N=C/c1ccccc1`: -2.25%; `C#CCOCCOCCOCCNc1nc(N2CCN(C(=O)[C@H](CCC(=O)O)n3cc([C@@H](N)[C@H](C)CC)nn3)CC2)nc(N2CCN(C(=O)[C@H](CCC(=O)O)n3cc([C@@H](N)CCSC)nn3)CC2)n1`: 3.47%; `O=C1C=C(c2ccc3c(c2)oc2ccccc23)C[C@@H](c2ccc3c(c2)OCO3)C1`: 36.8%. On to `c1ccc(C2[C@H]3CN(CC4CCCCC4)[C@H](c4ccccc4)C34CC2(c2ccccc2)C4)cc1` (stereo partly drawn), for which the inhibition is 2.3%. For the compound `FC(F)(F)c1ccc(C2[C@H]3CN(CC4CCCCC4)[C@H](c4ccccc4)C34CC2(c2cccnc2)C4)cc1` (stereo partly drawn), the inhibition is 58%. For the compound `CC(C)(C#CCCCCC#CC(C)(C)[N+](C)(C)C)[N+](C)(C)C`, the inhibition was -2.46%. As for `Cc1ccc(/C=C/C(=O)c2ccc(C)cc2)cc1`, the inhibition was -12.1%.

With `Cc1ccc(C(=O)/C=C/C(=O)O)cc1`, the inhibition is -2.7%. `Cc1cc(Nc2ccc(C(=O)O)cc2)n2nc(C)nc2n1`: the inhibition is -2.73%. Next, `O=C(COc1ccccc1)Nc1nnc(-c2ccccc2Cl)o1`: 28.7%; `O=C(Nc1ccccc1)c1nc2ccccc2s1`: 23.7%. As to `OC1CCCN(Cc2nc(Cc3ccccc3Cl)no2)C1` (stereo not drawn), the inhibition was -6.97%. With `O=C(O)c1ccccc1Nc1cccc(OCc2ccc3ccccc3n2)c1`, the inhibition is -1.2%.

`CCCCC[C@@H](O)c1cc2ccccc2c(=O)o1`: the inhibition is -0.25%. Next, `CCc1ccc2c(c1)C(c1ccc(N3CCOCC3)cc1)=NNC(c1ccncc1)=N2`: 44.4%; `CCOC(=O)C1CCCN(C(=O)CCCn2c(=O)c3cccn3c3cccnc32)C1` (stereo not drawn): 1.46%. With `Cc1ccc(N2CC(C(=O)N3CCC(C(=O)Nc4ccc(Br)cc4)CC3)CC2=O)cc1` (stereo not drawn), the inhibition is 32.6%. `COc1ccccc1N=c1c2c([N+](=O)[O-])cc([N+](=O)[O-])cc2n(O)n1-c1ccccc1OC`: the inhibition was -0.38%.

On to `CCc1ccc(N=c2c([N+](=O)[O-])nn(-c3ccccc3)n2O)cc1`, for which the inhibition was 64.6%.

On to `COc1ccc(C(=O)N(CC2CCCO2)C(C(=O)NC2CCCC2)c2ccc(C)cc2)cc1OC` (stereo not drawn), for which the inhibition is -13.5%.

`COc1ccc(C(=O)CN2CC(C)SC2=Nc2ccc(Cl)cc2)cc1` (stereo not drawn): the inhibition is 13.6%.

Regarding `CN(C)/C=C1/OC(=O)C(C#N)=C1c1ccc(Cl)cc1`, the inhibition is -3.95%.

For `O=C1O/C(=C/c2ccccc2)c2ccccc21`, the inhibition was 4.48%. For the compound `O=C1CC(c2ccc(Cl)cc2)CC(=O)C1CS(=O)(=O)c1ccccc1` (stereo not drawn), the inhibition was 5.94%. Take `CCC(=O)N1N=C(c2ccc(NS(=O)(=O)c3ccccc3)cc2)CC1c1ccco1` (stereo not drawn): the inhibition was 1.78%. As for `CCn1c(=O)c2c(nc3n2CCCN3CCc2ccccc2)n(C)c1=O`, the inhibition is 6.27%. Turning to `COc1ccc(Cc2c(C)nc(N)nc2Cl)cc1`, the inhibition is 8.87%.

Take `Cc1nc(N)nc(Cl)c1Cc1ccc(Cl)cc1`: the inhibition is 0.95%. For the compound `COc1cc(OC)cc(C(=O)NCC(=O)OCC(=O)N2CCc3ccccc32)c1`, the inhibition is 5.39%. With `Cc1cc2c(nn1)CCc1c-2no[n+]1[O-]`, the inhibition is -1.95%. Regarding `O=C(CN1CCN(c2ncccn2)CC1)NCc1ccc2c(c1)OCO2`, the inhibition was -8.33%. On to `O=C(CN1CCN(c2nc(-c3ccccc3)cs2)CC1)Nc1ccc2c(c1)OCO2`, for which the inhibition is -7.77%. With `O=C1C2CC=C(Cl)CC2C(=O)N1CC1Cc2ccccc2CO1` (stereo not drawn), the inhibition was -2.11%. Consider `N#Cc1cccc(NC(=O)CCc2ccc(S(=O)(=O)N3CCOCC3)cc2)c1`, for which the inhibition was 2.35%. With `CCOc1ccc2nc(N3CCCC(C(=O)NCCCN4C(C)CCCC4C)C3)sc2c1` (stereo not drawn), the inhibition is 6.54%. In the case of `CCOc1ccc(CCNC(=O)C2CCN(c3nnc(-n4cccc4)s3)CC2)cc1`, the inhibition is -2%. On to `OCC[C@H]1C[C@@H](O)[C@H](O)[C@@]2(Cc3ccccc3CO2)O1`, for which the inhibition is -8.04%. `O=C(CSc1nnc(Nc2ccccc2F)s1)NC(=O)CN1CCCC1=O`: the inhibition was -10.7%. As for `Cc1nn(Cc2cccc(C(=O)Nn3cc([N+](=O)[O-])cn3)c2)c(C)c1[N+](=O)[O-]`, the inhibition was 10.2%.

Take `COc1ccc(OCc2cccc(C(=O)NN)c2)cc1`: the inhibition is 5.13%. In the case of `CC1CCN(C(=O)Cn2nnc(-c3ccccc3)n2)CC1`, the inhibition was 5.98%. In the case of `Cc1ccsc1/C=C1/SC(N2CC(C)OC(C)C2)=NC1=O` (stereo not drawn), the inhibition is 68.3%. As for `CC(C)(C)c1ccc(/C=C2/SC(N3CCCC3)=NC2=O)cc1`, the inhibition was 24.7%. As for `Cc1ccsc1/C=C1\SC(N2CC(C)OC(C)C2)=NC1=O` (stereo not drawn), the inhibition is 67.9%. With `O=C1N=C(N2CCCC2)S/C1=C\c1ccccc1`, the inhibition was 0.89%.
